Screening results as filed in PubChem.
Compounds with a hit are over-represented: about 2% of the library has one in this group of screens.
Mcl1-Noxa inh – disrupts binding of human Mcl-1 to Noxa peptide | inhibition, % at 21.7 µM | hit rate 1.5% among 220,000 | Q07820 | TR-FRET Mcl-1/Noxa peptide binding, 2 h;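 active = compounds that cut the protein-peptide binding signal by more than 50% relative to plate controls in a single-dose test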;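 also: His-tagged Mcl-1 with rhodamine Noxa BH3 peptide and terbium anti-His antibody; 0% = Mcl-1 plus Noxa peptide wells and 100% = peptide-only wells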
Target sequence (Q07820 whole entry, looked up): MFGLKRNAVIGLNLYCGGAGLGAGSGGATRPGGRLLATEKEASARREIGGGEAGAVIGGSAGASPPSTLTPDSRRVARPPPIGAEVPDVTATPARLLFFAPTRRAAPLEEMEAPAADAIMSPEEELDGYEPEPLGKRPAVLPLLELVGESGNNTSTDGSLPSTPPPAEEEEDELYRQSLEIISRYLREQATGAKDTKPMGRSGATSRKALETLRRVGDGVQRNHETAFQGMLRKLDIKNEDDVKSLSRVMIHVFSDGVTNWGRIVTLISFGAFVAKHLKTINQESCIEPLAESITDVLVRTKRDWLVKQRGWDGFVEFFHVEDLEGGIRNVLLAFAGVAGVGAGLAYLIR
MCL1 BIM primary – disrupts human MCL1 binding to BIM-BH3 peptide; Q07820; GST-MCL1 / FITC-Bim-BH3 fluorescence polarization; inhibition, % at 10.9 µM; hit rate 0.68% among 320,000; AID 2057;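 active = inhibition above the mean inhibition of all tested compounds plus 3 SD, set per campaign, cut at about 40% in these data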;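 also: 0% = DMSO wells and 100% = unlabeled Bim-BH3 peptide control; higher means more loss of mP so more displacement of Bim peptide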
Mcl1-Bid inh – Mcl-1/Bid interaction inhibition; Q07820; TR-FRET Mcl-1/Bid-Dy647 peptide binding, 1536-well; inhibition, % at 21.7 µM; hit rate 0.97% among 220,000; AID 1021;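 active = compounds that cut the binding signal by more than half at the single screening dose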;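 also: His-tagged Mcl-1 with europium anti-His antibody binding Bid BH3 peptide; 0% = Mcl-1 plus peptide wells and 100% = peptide-only wells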
Mcl-1 Bim block – disrupts Bim peptide binding to human Mcl-1. AID 1009. Bead-based flow cytometry, Bim peptide-Mcl-1 binding. inhibition, % at 10 µM. hit rate 0.1% among 190,000; in the data active = inhibition above about 40%;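 also: 0% = no compound tracer wells and 100% = peptide blocker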
Active calls of the source: *; x = no result shown.

SMILES	Mcl1-Noxa inh	MCL1 BIM primary	Mcl1-Bid inh	Mcl-1 Bim block
O=S(=O)(c1ccc(Cl)cc1)N1CCN(C(=S)NCC2CCCO2)CC1 (stereo unspecified)	x	0	x	x
O=C(CCN1C(=O)/C(=C/c2ccc3c(c2)OCO3)SC1=S)NNC(=O)c1cccnc1	35	-9	53*	-21
COC(=O)c1ccccc1NC(=O)COC(=O)CO/N=C(\C)c1ccc2c(c1)OCO2	x	-5	x	x
COc1ccc(C(=O)NC(CO)c2nnc(SCc3ccc(Cl)c(Cl)c3)n2C)cc1 (stereo unspecified)	0	3	-3	41*
NC(=O)CSc1nc2scc(-c3ccco3)c2c(=O)n1-c1ccccc1	55*	20	6	0
CC(C)c1ccc(NC(=O)CCNS(=O)(=O)c2cc(Br)cnc2N)cc1	x	6	x	x
COc1ccc(OCC(=O)Nc2ccc(N3CCCCC3)cc2)cc1	20	16	-45	0
CN(C)S(=O)(=O)c1ccc(Cl)c(NC(=O)CSc2nnnn2-c2ccc(O)cc2)c1	22	x	56*	-2
Cc1ccccc1N/C(=C(/C(Cl)=C(Cl)Cl)[N+](=O)[O-])n1nnc2ccccc21	38	-1	54*	0
N#C/C(=C\c1ccc(Cl)cc1)C(=O)Nc1cccnc1	4	2	6	x
NC(=O)c1c(NC(=O)CSc2nnc(-c3ccco3)n2-c2ccccc2)sc2c1CCC2	88*	29	-54	2
CC(=O)c1cc(O)c2ccccc2c1O	80*	16	24	x
COc1ccc([N+](=O)[O-])cc1N(CC(=O)NCCCOC(C)C)S(C)(=O)=O	5	2	-14	0
COC(=O)[C@@]12CCCCN1[C@H](c1ccc(-c3ccc(OC)cc3)c(OC)c1)[C@@H]1C(=O)N(C)C(=O)[C@@H]12	x	-3	x	x
COc1cc(-c2nc3cccc(C)n3c2NCC2CCCO2)ccc1O (stereo unspecified)	10	0	-59	0
CC(c1ccccc1)n1cnc2ccccc2c1=O (stereo unspecified)	x	-2	x	x
O=C(COc1ccc(/C=N/NC(=O)c2cc3ccccc3o2)cc1Cl)Nc1ccccc1	23	-2	84*	-3
CCS(=O)(=O)N1CCC(C(=O)O)CC1	5	8	-22	0
CCOC(=O)c1sc(NC(=O)Nc2ccc(Cl)cc2)cc1C	100*	-5	7	2
O=C(CSc1ccc(-c2ccco2)nn1)c1cccc([N+](=O)[O-])c1	33	66*	-45	-1
CC(=O)Nc1ccc(C(=O)COC(=O)c2cccs2)c(F)c1	x	-1	x	x
Cc1cc(NC(=O)CSc2nc(-c3ccc(F)cc3)cs2)no1	86*	-7	-41	1
Cc1ccccc1Nc1nnc(SCC(=O)NC(=O)NCc2ccco2)s1	56*	10	-59	-3
CN(C)C1(CNC(=O)C2CCC(=O)N(CCc3ccc(Cl)cc3)C2)CCCCC1 (stereo unspecified)	x	8	x	x
CCc1ccccc1NC(=O)CNC(=O)CCc1nc2sc3c(c2c(=O)[nH]1)CCCC3	x	29	x	x
SMILES	Mcl1-Noxa inh	MCL1 BIM primary	Mcl1-Bid inh	Mcl-1 Bim block
Nc1nc2nc(SCC(=O)N3CCCc4ccccc43)[nH]c2c(=O)[nH]1	59*	2	-10	0
O=C(Nc1ccc([N+](=O)[O-])cc1)Nc1nc(-c2ccc(Cl)s2)cs1	82*	0	29	-4
COc1ccc(N2Cc3cccc(C(=O)NC(C)CCc4ccco4)c3C2=O)cc1 (stereo unspecified)	65*	6	-10	-1
CCOC(=O)Cc1csc(NC(=O)CSc2nnnn2-c2ccc(C)c(C)c2)n1	-19	2	80*	-3
CN(C)c1ccc(C(=O)Nc2nnc(-c3ccc(Cl)cc3)o2)cc1	69*	15	48	0
CCOC(=O)c1c(C)oc2c1cc(O)c1ccccc12	14	-1	-23	-1
COc1cc(CC(=O)O)ccc1O	-8	11	-46	x
COc1ccc(CC(=O)NCc2cccs2)cc1	63*	3	-14	0
CN(C)/C=C/C(=O)c1ccc(C(F)(F)F)cc1F	20	1	-23	100*
O=C(NCc1ccc(OC(F)(F)F)cc1)C1CC2Cn3c(nc4ccccc43)C2N1c1ccccc1 (stereo unspecified)	x	2	x	x
Cc1ccc(-c2nn(-c3ccccc3)cc2C(N)=O)o1	51*	-14	-21	0
Cc1ccc(C(=O)N2CCC(C(=O)Nc3cccc([N+](=O)[O-])c3)CC2)cc1	x	1	x	x
Cc1ccc(C(=O)Nc2ccc(N3CCCC3)cc2)c(C)c1	75*	6	-32	-1
Fc1cccc(/C=N/NC(=S)Nc2ccccc2Cl)c1	12	-2	-22	-7
CCOC(=O)N1CCN(C(=O)c2ccc3c(=O)n(Cc4ccc(OC)cc4)c(=S)[nH]c3c2)CC1	18	34	-35	9
CCCNC(=O)C1CCN(c2cc(-c3ccccc3)nc3ncnn23)CC1	69*	4	-4	0
Oc1cc(O)c2c(c1)O[C@H](c1ccc(O)c(O)c1)[C@@H](O)C2	15	12	-50	x
Cn1c(CNc2nc(-c3ccccc3)cs2)nnc1SCC(=O)N1CCc2ccccc21	5	3	-18	51*
Cc1cc(-c2ccc(N=Nc3c(S(=O)(=O)O)cc4cc(S(=O)(=O)O)cc(N)c4c3O)c(C)c2)ccc1N=Nc1c(S(=O)(=O)O)cc2cc(S(=O)(=O)O)cc(N)c2c1O	x	96*	x	x
CCCCn1c(=O)[nH]c(=O)c2c1nc(-c1ccccc1F)n2Cc1ccccc1OC	3	3	-11	-3
CCN(CC)C(=O)c1c[nH]c2ccc(S(=O)(=O)Nc3cc(C)cc(C)c3)cc2c1=O	23	7	55*	-2
CCNc1sc(C(=O)c2cccs2)c(N)c1-c1nc2ccccc2s1	55*	15	-47	4
Cc1ccc(C(=O)N/C(=C\c2ccc(Cl)cc2)C(=O)NCCN2CCOCC2)cc1	x	1	x	x
O=C1/C(=C\c2ccccn2)SC(=S)N1c1ccc(S(=O)(=O)Nc2nccs2)cc1	82*	11	-77	x
COc1cc2[nH]c(=S)n(C3CC3)c(=O)c2cc1OC	23	7	-59	1
SMILES	Mcl1-Noxa inh	MCL1 BIM primary	Mcl1-Bid inh	Mcl-1 Bim block
O=[N+]([O-])c1cc(Oc2cccnc2)cc([N+](=O)[O-])c1	-9	5	10	-6
CC(=O)NCC(=O)OC(C)C(=O)Nc1ccc(C(C)=O)cc1 (stereo unspecified)	25	6	-10	-2
COCCn1c(SCC(=O)NC(=O)NCc2ccccc2)nc2ccccc21	8	-3	56*	-1
COc1ccc(-c2nn(CCC(=O)O)cc2/C=C2\SC(N)=NC2=O)cc1OC	90*	10	27	-17
CCCCSc1cc(C)nc(N)n1	37	10	79*	x
O=[N+]([O-])c1ccc(-c2nc3ccc([N+](=O)[O-])cc3[nH]2)cc1	63*	8	78*	0
O=C(Nc1ccc(Cl)c(Cl)c1)c1ccc(Cl)c(Cl)c1	9	2	-24	x
CC1CCc2c(sc3ncn(CC(=O)N=Nc4c(O)[nH]c5ccccc45)c(=O)c23)C1 (stereo unspecified)	20	7	68*	x
COc1ccccc1C(=O)NNC(=O)c1ccc(Br)o1	x	6	x	x
